Lassa entry inh: blocks Lassa virus binding to or entry into cells; actives 1.2% (n = 300,000); Potency, µM (doses to about 37.9 µM), for the others: at the highest dose activity change, negative = inhibition, hits mostly inhibitors; Lassa virus pseudotype entry inhibition, cell reporter; AID 540256; calls by dose curve; tested in HEK293 cells; also: nearly all actives have a fitted effect of over 50% in size
AmpC inh detg: inhibitors of E. coli AmpC beta-lactamase with detergent; Potency, µM (series often up to 114 µM), inactives show at the top dose activity change, negative = inhibition, usual class: inhibitors; actives 0.041% (n = 370,000); AID 485294; P00811; AmpC hydrolysis of nitrocefin, absorbance 480 nm, 0.01% Triton;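 also: 0% = no-compound wells and -100% = no-enzyme wells; nearly all actives have a fitted effect of over 25% in size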
Target sequence (P00811 whole entry, looked up): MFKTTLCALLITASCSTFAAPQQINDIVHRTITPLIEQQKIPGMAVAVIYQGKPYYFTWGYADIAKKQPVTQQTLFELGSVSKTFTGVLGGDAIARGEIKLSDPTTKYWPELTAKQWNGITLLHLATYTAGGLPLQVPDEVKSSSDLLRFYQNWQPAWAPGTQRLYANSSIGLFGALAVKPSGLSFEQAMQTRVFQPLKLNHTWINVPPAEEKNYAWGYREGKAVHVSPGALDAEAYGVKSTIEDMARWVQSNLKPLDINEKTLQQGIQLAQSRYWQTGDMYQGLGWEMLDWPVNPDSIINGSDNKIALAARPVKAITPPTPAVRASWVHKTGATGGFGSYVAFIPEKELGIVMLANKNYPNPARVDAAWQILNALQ
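AmpC (5.3 nM in the dispensed reagent) in 20 mM phosphate pH 7.0 with 0.01% (detergent screen) or 0.0001% Triton X-100 was preincubated with compounds for 15 min at room temperature. Nitrocefin was then added from an 800 uM solution, and hydrolysis was followed at 480 nm.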
AMA1 RON2 block: disrupts binding of P. falciparum AMA1 to RON2 | AlphaScreen AMA1-biotinylated RON2 peptide binding | AID 720542 | actives 0.2% (n = 360,000) | Potency, µM (titrated, usually from 58.2 µM), inactives show at the top dose activity change, negative = inhibition, usual class: inhibitors;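 also: 0% = vehicle wells and -100% = peptide control; nearly all actives have a fitted effect of over 45% in size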
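AMA1 (3D7) with his tag at 25 nM final met compounds first, then biotinylated RON2 peptide at 25 nM; detection used donor plus acceptor beads, 10 µg/mL apiece, read by AlphaScreen after 30 min at room temperature.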
AmpC no deterg: inhibitors of E. coli AmpC beta-lactamase without detergent; P00811; AmpC nitrocefin hydrolysis, absorbance 480 nm, 0.0001% Triton; Potency, µM (series often up to 57.1 µM), for the others: at the top dose activity change, negative = inhibition, usual class: inhibitors; actives 0.52% (n = 330,000);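 also: plate controls were no compound for no effect and no enzyme for full effect; nearly all actives have a fitted effect of over 20% in size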
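20 mM phosphate pH 7.0 + 0.01% (detergent screen) or 0.0001% Triton X-100; 5.3 nM AmpC reagent; cpd preinc 15 min RT; nitrocefin (800 uM stock) to start; A480 q20 s × 4 min; Activity was normalised to no-enzyme and no-compound control wells.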
MARV entry inh: blocks Marburg virus binding to or entry into cells. actives 1.8% (n = 300,000). Marburg virus pseudotyped entry inhibition, cell reporter. Potency, µM (series often up to 37.8 µM), for inactives: at the highest dose activity change, negative = inhibition, usual class: inhibitors; calls by dose curve; tested in HEK293 cells
Numbers without * were called inactive; [ ] = another dose, or the depositor's remark. Only some compounds are listed: those with a hit (about 2.3% of all), similar ones and a draw of the others. Unless noted, calls follow the shape of the dose curve; as a rule, active = well fitted curve in the direction sought with a large enough effect; inconclusive = small, poorly fitted or top-dose-only effect, or another doubt; inactive = no such curve, though single readings can be large; an effect the other way counts as inactive or inconclusive. Unless noted, % is scaled to controls: 0 for no effect and ±100 for the full control effect; potency is read from the fitted curve at half-maximal effect.

How did COc1ccc(NCc2nnc(SCc3ccc(Cl)cc3)n2-c2ccccc2)cc1 do in these assays?
Lassa entry inh: inconclusive; AmpC inh detg: -13%; AMA1 RON2 block: 20µM*; AmpC no deterg: 26%; MARV entry inh: inconclusive

How did O=C(Nc1ccc2c(c1)OCO2)c1ccc(Cl)cc1Cl do in these assays?
Lassa entry inh: inconclusive; AmpC inh detg: 6%; AMA1 RON2 block: 2%; AmpC no deterg: -1%; MARV entry inh: 6.3µM*

What do the screens show for `CC(C)=CCCC(C)=CCON=C1C[C@@H](O)[C@@H](O)[C@@H]2[C@H]3C(=O)N(C[C@@H]4CCCO4)C(=O)[C@@H]3CC[C@H]12`?
MARV entry inh: 22%[14.2 µM]

Results for CCOc1ccc(NC(=O)c2cc3c(C)nc4ccccc4c3o2)cc1 ?
AmpC inh detg: inconclusive; AMA1 RON2 block: 0%; AmpC no deterg: 5µM*

How did CC(=O)Nc1ccc(NC(=O)c2ccc3c(c2)CCN3S(=O)(=O)c2ccc(C)cc2)cc1 do in these assays?
Lassa entry inh: 12%[46.1 µM]; AmpC inh detg: 2%; MARV entry inh: 7%[46.1 µM]

How did O=C(CSc1nc2nc(-c3cccs3)cc(C(F)(F)F)c2c(=O)[nH]1)Nc1c(F)c(F)c(F)c(F)c1F do in these assays?
Lassa entry inh: inconclusive; AmpC inh detg: -5%; AMA1 RON2 block: 14%; AmpC no deterg: -31%; MARV entry inh: 16%[46.1 µM]

How did COc1ccc(CN(C(=O)c2nsc(Cl)c2Cl)C(C(=O)NC2CCCCC2)c2ccc(OC)cc2)cc1 (stereo not given) do in these assays?
Lassa entry inh: inconclusive; AmpC inh detg: -9%; AMA1 RON2 block: -20%; AmpC no deterg: -2%; MARV entry inh: 15µM*

Results for Cc1ccc(S(=O)(=O)Nc2ccc3c(c2)c(C(=O)OC(C)C)c(C)n3S(=O)(=O)c2ccc(C)cc2)cc1 ?
Lassa entry inh: inconclusive; AmpC inh detg: 9%; MARV entry inh: inconclusive

Results for N#C/C(C(=O)N1CCOCC1)=C1/SC(Cc2ccccc2)C(=O)N1c1ccccc1 (stereo not given) ?
Lassa entry inh: -6%; AmpC inh detg: -15%; AMA1 RON2 block: -1%; AmpC no deterg: 9%; MARV entry inh: 20%

Results for COc1ccc(Cl)cc1NC(=O)Cn1cc(C(=O)c2ccncc2)c(=O)c2cc(C)ccc21 ?
Lassa entry inh: -1%[46.1 µM]; AmpC inh detg: 1%

How did C=CS(=O)(=O)N[C@@H](CSSC[C@H](NS(=O)(=O)C=C)C(=O)OC)C(=O)OC do in these assays?
Lassa entry inh: 8%[46.1 µM]

How did O=C(NCc1cccnc1)/C(=C/c1ccc(-c2ccc(Cl)cc2)o1)S(=O)(=O)c1ccccc1 do in these assays?
Lassa entry inh: 18µM*; AmpC inh detg: -12%; AMA1 RON2 block: -10%; AmpC no deterg: 17%; MARV entry inh: inconclusive

How did CCOc1ccc(Nc2ccnc3cc(Cl)ccc23)cc1 do in these assays?
AmpC inh detg: 0%; AMA1 RON2 block: 4%; AmpC no deterg: -15%

Results for Cc1ccc(C(=O)c2coc3ccc(O)c(CN4CCN(C)CC4)c23)cc1 ?
Lassa entry inh: -17%; AmpC inh detg: inconclusive; AMA1 RON2 block: -6%; AmpC no deterg: 23%; MARV entry inh: 23µM*

What do the screens show for `O=C(CCN1C(=O)/C(=C/c2cccs2)SC1=S)Nc1ccc(O)cc1`?
Lassa entry inh: -18%[46.1 µM]; AmpC inh detg: -15%; AMA1 RON2 block: -10%; AmpC no deterg: inconclusive; MARV entry inh: 0%[46.1 µM]

What do the screens show for `Cc1nnc(NC(=O)c2c(F)cccc2F)s1`?
AmpC inh detg: -15%; AMA1 RON2 block: -6%; AmpC no deterg: 18µM*

What do the screens show for `COc1ccc(OC)c([C@@H]2C(C#N)=C(N)Oc3cc(C)[nH]c(=O)c32)c1`?
MARV entry inh: 8%

How did CC1CC(C)CN(CCOCCSc2ccccc2)C1 (stereo not given) do in these assays?
Lassa entry inh: 9.2µM*; AmpC inh detg: 1%; AMA1 RON2 block: -12%; AmpC no deterg: -6%; MARV entry inh: inconclusive

Results for Cc1cc2oc(C(=O)Nc3ccc(S(=O)(=O)N4CCC(C)CC4)cc3)cc(=O)c2cc1C ?
Lassa entry inh: 4%[46.1 µM]; AmpC inh detg: 4%; MARV entry inh: 21%[46.1 µM]

Results for O=C(CNC(=S)NC(=O)c1cccc([N+](=O)[O-])c1)c1ccccc1 ?
Lassa entry inh: 1%; AmpC inh detg: -8%; AMA1 RON2 block: 99%; AmpC no deterg: 13µM*; MARV entry inh: inconclusive

Screening data: PubChem BioAssay, National Center for Advancing Translational Sciences (NCATS)
